Screen size: about 5,500 compounds; about 2,000 (36%) were called active. Another 18% or so got no clear call; they are omitted. Cut-off read from the data, not from the text of the source: active = normalized growth mostly below about 0.91 (no sharp cut-off); inconclusive = no clear call, values can overlap the other calls; inactive = mostly above about 0.92. The list shows a part of the results.
Assay: chemical genetic growth profiling, strain panel (AID 1159580);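 note: tested at 20 µM; growth read once vehicle control cultures reached saturation at 30 °C; 1 = growth at the plate median or of vehicle wells; lower values mean less growth of the strain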
Settings: S. cerevisiae deletion strains, growth OD
[1] = locus YAL013W, strain DEP1, stronger effect = lower value
[2] = locus YBR229C, strain ROT2, stronger effect = lower value
[3] = locus YDL101C, strain DUN1, stronger effect = lower value
[4] = locus YDR150W, strain NUM1, stronger effect = lower value
[5] = locus YEL061C, strain CIN8, stronger effect = lower value
[6] = locus YGR078C, strain PAC10, stronger effect = lower value
[7] = locus YHR030C, strain SLT2, stronger effect = lower value
[8] = locus YHR087W, strain rtc3, stronger effect = lower value
[9] = locus YJL187C, strain SWE1, stronger effect = lower value
[10] = locus YJR043C, strain POL32, stronger effect = lower value
[11] = locus YJR075W, strain HOC1, stronger effect = lower value
[12] = locus YKL190W, strain CNB1, stronger effect = lower value
[13] = locus YLR039C, strain RIC1, stronger effect = lower value
[14] = locus YLR058C, strain SHM2 (second series), stronger effect = lower value
[15] = locus YLR085C, strain ARP6, stronger effect = lower value
[16] = locus YLR262C, strain YPT6, stronger effect = lower value
[17] = locus YML094W, strain GIM5, stronger effect = lower value
[18] = locus YMR219W, strain ESC1, stronger effect = lower value
[19] = locus YMR263W, strain SAP30, stronger effect = lower value
[20] = locus YNL153C, strain GIM3, stronger effect = lower value
[21] = locus YNL298W, strain CLA4 (second series), stronger effect = lower value
[22] = locus YNL322C, strain KRE1, stronger effect = lower value
[23] = locus YNR030W, strain Alg12, stronger effect = lower value
[24] = locus YOL006C, strain TOP1, stronger effect = lower value
[25] = locus YPL055C, strain LGE1, stronger effect = lower value
[26] = locus YPL241C, strain CIN2, stronger effect = lower value
[27] = locus YPR135W, strain CTF4, stronger effect = lower value

Measured: normalized growth

CCOC(=O)c1ccc2oc3ccc(O)cc3c(=O)c2c1
inactive: [1] 0.948 | [2] 0.982 | [3] 0.982 | locus YDL134C, strain PPH21, stronger effect = lower value 1 | [4] 0.973 | [5] 0.97 | [6] 1 | [7] 0.826 | [8] 0.937 | [9] 0.956 | [10] 0.977 | [11] 1.01 | [12] 0.979 | [13] 1 | [14] 0.988 | [15] 0.864 | [16] 0.99 | [17] 0.913 | [18] 1 | [19] 0.949 | locus YMR307W, strain GAS1, stronger effect = lower value 0.814 | [20] 0.973 | [21] 0.956 | [22] 1.01 | [23] 0.939 | [24] 0.945 | [25] 0.88 | [26] 0.908 | [27] 0.872

O=C(O)c1coc2ccccc2c1=O
inactive: [1] 1 | [2] 0.99 | [3] 0.973 | [4] 0.908 | [5] 1.02 | [6] 0.995 | locus YGR229C, strain SMI1, stronger effect = lower value 0.999 | [7] 0.867 | [8] 0.96 | [9] 0.992 | [10] 1 | [11] 0.897 | [12] 1.01 | [14] 0.995 | [15] 0.853 | [17] 0.96 | [18] 0.964 | [19] 0.978 | [20] 0.982 | [21] 1 | [22] 0.994 | [23] 0.888 | [24] 0.852 | [25] 0.906 | [27] 0.892
active: locus YCL061C, strain MRC1, stronger effect = lower value 0.906 | [13] 0.665 | [16] 0.764 | [26] 0.833

From PubChem BioAssay AID1159580 (chemical genetic matrix, 2015)
